Among the data in PubChem BioAssay AID651871 (Sanford-Burnham Center for Chemical Genomics, 2012) are activity (protection/inhibition) values, retold here.

In this test the test system is HL-1. Briefly: protection of cardiomyocytes from stress damage, SAR follow-up, cell-based, panel, H9c2 and HL-1, ATP luminescence, set 2 (AID 651871).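 Also: cells exposed to stressor for 2 h before ATP readout; reference of the scale not given here.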 Conditions: H9c2/HL-1 cardiomyocytes, 2-deoxyglucose stress, with 2-deoxyglucose, run 13, at 79 µM (top of the series).
For the compound `COc1ccc2nc(-c3cc(OC)c(OC)c(OC)c3)cc(C(=O)NCC(=O)Nc3ccc(C(C)=O)cc3)c2c1`, the activity (protection/inhibition) came to 55.5%.

As to `CCOC(=O)c1cccc(NC(=O)CNC(=O)c2cc(-c3cc(OC)c(OC)c(OC)c3)nc3ccccc23)c1`, the activity (protection/inhibition) is 66.6%.

Consider `COc1ccc2c(c1OC)C(=O)N1c3ccccc3C(=O)N(Cc3cccc(Cl)c3Cl)C21` (stereo not drawn), for which the activity (protection/inhibition) is -9.86%.
